What is called inhibition is the relative decrease from the control value, in per cent.

Unmarked numbers belong to inactive results. No rule for the calls is given here.

Pantothenate synthetase (Mycobacterium tuberculosis (strain ATCC 25618 / H37Rv)), sequence (P9WIL5 whole entry, looked up): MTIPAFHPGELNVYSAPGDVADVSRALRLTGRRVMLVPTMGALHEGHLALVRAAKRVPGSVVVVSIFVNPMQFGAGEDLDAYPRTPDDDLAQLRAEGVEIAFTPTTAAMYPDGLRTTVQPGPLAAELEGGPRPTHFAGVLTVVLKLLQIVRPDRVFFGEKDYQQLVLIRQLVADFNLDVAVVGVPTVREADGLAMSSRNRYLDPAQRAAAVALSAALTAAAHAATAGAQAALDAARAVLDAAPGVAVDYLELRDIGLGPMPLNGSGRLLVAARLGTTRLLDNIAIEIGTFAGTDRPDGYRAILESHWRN

This assay concerns the target Pantothenate synthetase (Mycobacterium tuberculosis (strain ATCC 25618 / H37Rv)) (UniProt P9WIL5). Kind of assay: Recombinant Mtb pantothenate synthetase (PanC) inhibitors, coupled enzyme, confirmatory (AID 375).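 Also: 0% = full reaction with vehicle and 100% = no enzyme background.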 The following applies: coupled enzyme assay; at 10 µM, hits give high values.
Take `Cc1ccc2[nH]c(=O)c(C(c3nnnn3CCc3ccccc3)N3CCOCC3)cc2c1` (stereo not given): the inhibition is 6%.

Regarding `CC(=O)N=c1sc(S(N)(=O)=O)nn1C`, the inhibition was 0%.

Regarding `COCCNC(=O)C(c1cccc(OC)c1)N(Cc1cccs1)C(=O)Cn1nnc2ccccc21` (stereo not given), the inhibition is 0%.

In the case of `Cc1nc(-c2ccccc2)sc1C(N)=O`, the inhibition is 0%.

With `COc1cccc2cc(C(=O)N3CCN(C45CC6CC(CC(C6)C4)C5)CC3)c(=O)oc12`, the inhibition was 1%.

Consider `CN1CCCN=C1COC(=O)C(O)(c1ccccc1)C1CCCCC1` (stereo not given), for which the inhibition was 0%.

`CCCN1C(=O)SC(CC(=O)Nc2ccc(Br)cc2)C1=O` (stereo not given): the inhibition is 2%.

With `CCOC(=O)c1ccc(S(=O)(=O)Nc2cc(C(C)(C)C)no2)cc1`, the inhibition is 2%.

As to `Cc1ccc(-n2nnnc2SCC(=O)Nc2c(C)n(C)n(-c3ccccc3)c2=O)cc1`, the inhibition was 0%.

For the compound `CN(C)CCCN1C(=O)C(=O)/C(=C(/O)c2ccncc2)C1c1cccc(Br)c1` (stereo not given), the inhibition was 1%.

For `O=C(Nc1ccccc1Cl)c1c(F)c(F)c(F)c(F)c1F`, the inhibition is 6%.

`O=C1CCc2cc(OCCCCc3nnnn3C3CCCCC3)ccc2N1`: the inhibition was 3%.

Regarding `COCc1cc(=O)[nH]c(Nc2nc3ccccc3o2)n1`, the inhibition is 0%.

With `CCOC(=O)N1CCC(Nc2nc3ccccc3n3cnnc23)CC1`, the inhibition was 10%.

As for `Cc1nc(SCC(=O)c2c[nH]c3ccccc23)n[nH]1`, the inhibition was 4%.

Take `CCOc1cccc(C(=O)N(Cc2ccc(F)cc2)C2CCS(=O)(=O)C2)c1` (stereo not given): the inhibition is 3%.

For the compound `COC(=O)c1cc(S(=O)(=O)N2CCC(C)CC2)ccc1F`, the inhibition is 6%.

On to `Cn1nc(C(=O)Nc2cccc(C(F)(F)F)c2)ccc1=O`, for which the inhibition was 0%.

Turning to `COc1ccc(C(=O)c2ccc(OC)c(N)c2)cc1N`, the inhibition is 0%.

For the compound `COC(=O)C1(C(=O)OC)Sc2ccccc2C1=O`, the inhibition is 3%.

As to `COc1ccc(CCn2c(NCCCN3CCOCC3)nc3c2c(=O)[nH]c(=O)n3C)cc1`, the inhibition is 0%.

As to `Cn1c(Cc2csc(N)n2)nnc1SCC(=O)NCc1ccccc1`, the inhibition is 3%.

Turning to `Cc1nc(SCC(=O)Nc2cc(C)on2)c2c3c(sc2n1)CCCC3`, the inhibition is 4%.

`Nn1c(SCC(=O)Nc2ccc(F)cc2)nnc1-c1cccnc1`: the inhibition is 0%.

`N#Cc1c(-c2ccc3c(c2)OCO3)csc1N`: the inhibition is 9%.

Consider `Cc1ccc(-c2cc(C(F)F)nc(NCC3CCCO3)n2)cc1` (stereo not given), for which the inhibition was 3%.

For `CN(c1ccccc1C(=O)NCC1CCCO1)S(C)(=O)=O` (stereo not given), the inhibition was 2%.

Regarding `N#CCC(=O)Nc1ncn(Cc2ccccc2Cl)n1`, the inhibition is 0%.

For `N/C(=N/O)c1nc(N2CCCC2)nc(N(c2ccccc2)c2ccccc2)n1`, the inhibition is 7%.

Consider `CCCCn1nnc(NC(=O)c2cc3ccccc3o2)n1`, for which the inhibition was 0%.

In the case of `COc1cccc(NS(=O)(=O)c2ccc3[nH]cc(C(=O)NC4CC4)c(=O)c3c2)c1`, the inhibition is 2%.

Take `O=C(c1ccccc1F)N1CCN(Cc2cccc(Cl)c2)CC1`: the inhibition was 5%.

Turning to `Cc1nc2cc(NC(=O)N3c4ccccc4CC3C)ccc2o1` (stereo not given), the inhibition is 0%.

On to `CCC(C(=O)O)n1c(C(F)(F)F)nc2ccccc21` (stereo not given), for which the inhibition was 4%.

Turning to `CCCCOc1ccc(-c2nnc(N)s2)cc1`, the inhibition is 0%.

On to `NC(=O)c1ccccc1NC(=O)CCCN1C(=O)CCC1=O`, for which the inhibition is 10%.

With `C=C(c1cccc2ccccc12)P(=O)(O)O`, the inhibition is 2%.

Regarding `CCC(C)NC(=O)C1(C)CCC(=O)N1CCc1ccc(OC)c(OC)c1` (stereo not given), the inhibition was 0%.

`Cc1ccc(-c2[nH]nc3c2C(c2ccc(OC(=O)N4CCOCC4)cc2)C(C#N)=C(N)O3)cc1` (stereo not given): the inhibition was 2%.

For the compound `CCCNC(=O)C1CC(=O)N(c2ccc(OCC(=O)Nc3cc(C)cc(C)c3)cc2)C1` (stereo not given), the inhibition is 0%.
